The source of these data is PubChem BioAssay (NCATS).

Inconclusive results are not listed. Where a call stands in place of a potency, no number is given. The source made the active and inactive calls. Calls come from the whole dose curve; as a rule, active = well fitted inhibition curve with a large enough effect; inconclusive = small, poorly fitted or top-dose-only effect; inactive = flat fitted curve, though single readings scatter.
Potency is the fitted concentration of half-maximal effect.

This assay in a line: Cytometry Cell-Based qHTS for Inhibitors of the mTORC1 Signaling Pathway in MEF cells (AID 2668). To be noted: mTORC1 pathway readout; series mostly up to 38.3 µM. An excerpt: NIH Molecular Libraries Probe Production Centers Network [MLPCN]
NIH Chemical Genomics Center [NCGC]
Assay Submitter (PI): Blenis, John; Hoffman, Greg; Harvard University
NCGC Assay Overview: The mammalian target of rapamycin (mTOR) is an intracellular serine/threonine kinase Aberrant regulation of mTOR signaling plays a causative role in a number of human diseases, including cancer, benign tumors such as lymphangioleiomyomatosis (LAM) and Tuberous Sclerosis Complex (TSC), and metabolic diseases such as diabetes and obesity. This project aims to identify inhibitors of ribosomal protein S6 (rpS6) phosphorylation. The phosphorylation of rpS6 is a key event downstream of mTOR activation. The assay uses a phospho-specific antibody of phospho-rpS6 to detect inhibitors of mTOR activation. Mutations in the Tsc1 and Tsc2 genes are the underlying genetic lesions responsible for TSC, causing constitutive activation of the mTORC1 pathway and leading to profound effects on cell metabolism. Aberrant metabolism in cancer has recently received significant attention as a target to develop therapeutic agents in the treatment of cancer.1 As Tsc2-/- cells have lost the ability to respond to energy and growth factor deprivation, these cells are unable to properly down regulate cellular biosynthetic processes in response to metabolic stress, and are thus extremely sensitive to glucose deprivation-induced death.2 A central goal of this project is to explore the unique cell survival and metabolic properties of cells with Tsc1 or Tsc2 by screening for compounds that selectively target the Tsc2-/- MEFs by screening both Tsc2-/- and WT MEF cell lines. We hope to better understand these aspects of TSC physiology in order to exploit them for therapeutic benefit.
NCGC Acumen Assay Protocol:
For quantitative high throughput analysis of mTORC1 signaling, we developed a cell-based assay for immuno-fluorescence based detection of rpS6 phosphorylation on the Acumen Explorer that will be used a platform for the primary small molecule screen. Mouse embryonic fibroblasts (MEFs) are cultured in 1536-well plates using DMEM + 10% FBS. Twenty-four hrs after plating, test compounds (solubilized in DMSO) are delivered and incubated with the cells for 24 hrs at 37 degree Celsius. Following the incubation, media with compound is aspirated and the cells are fixed in 4% paraformaldehyde (PFA) containing PBS + 0.2% TX-100. Next, PFA is aspirated, cells are washed two times with PBS plus 0.2% TX-100 and the cells are blocked for 1 hr at room temperature (blocking buffer: LiCOR Blocking Buffer plus 0.2% TX-100). This is followed by aspiration and staining with Alexa-488 conjugated-phospho-rpS6 Ser235/236 antibody for 2 hours at room temperature (Cell Signaling Technology # 4803, 1:50 dilution in blocking buffer). Cells are washed two times with PBS plus 0.2% TX-100, and stained with 10 uM propidium iodide (PI) for 20-25 minutes for cell number measurement (1:500 dilution of Hoescht staining is also added for IN Cell imaging). The plates are scanned on the Acumen Explorer laser scanning instrument (TTP Labtech) using the 488nm laser for simultaneous excitation of the Alexa-488 and PI. The fluorescence emission from the Alexa-488 conjugated rpS6 phospho-235/236 antibody staining is selected using a […] band pass filter. Fluorescence emission from the PI stain is selected using a 575-640 nm band pass filter. The normalized phospho-S6 staining is calculated as the ratio of the integrated Alexa 488 intensity divided by the integrated PI intensity for the single concentration rapamycin control (7.5 nM) and DMSO columns. […] Inhibition of the pathway is defined based on the normalized phospho-S6 intensity in rapamycin treated cells. […]
For orientation: In qHTS, concentration-response curves come from the screen itself.
Regarding `NCCc1c[nH]c2ccc(O)cc12`, the Potency result is “inactive”.

As to `O=C(Cc1ccc(Cl)c(Cl)c1)N1CCCCC1CN1CCCC1` (stereo not given), the Potency entry was “inactive”.

Turning to `CC(=O)[C@H]1CCC2C3CC[C@H]4C[C@H](O)CC[C@]4(C)C3CC[C@@]21C` (stereo not given in full), the Potency entry was “inactive”.

For `O=C(N[C@H]1CN2CCC1CC2)c1ccc(Cl)cc1`, the Potency entry was “inactive”.

In the case of `c1ccc(C2(c3ccccc3)CC2C2=NCCN2)cc1` (stereo not given), the Potency result was “inactive”.

As for `CCCN1CCC[C@H](c2cccc(O)c2)C1`, the Potency entry is “inactive”.

Regarding `CS(=N)(=O)CC[C@H](N)C(=O)O` (stereo not given in full), the Potency entry was “inactive”.

Consider `C[C@@H](N)Cc1cnc[nH]1`, for which the Potency result is “inactive”.

In the case of `NC(=NCCC[C@H](N)C(=O)O)N[N+](=O)[O-]`, the Potency result is “inactive”.

On to `NC1CC1c1ccccc1` (stereo not given), for which the Potency result was “inactive”.

On to `O=C(O)[C@@H]1CCN1`, for which the Potency entry is “inactive”.

In the case of `CC(=O)NCCc1c[nH]c2ccccc12`, the Potency entry was “inactive”.

As for `NC(=O)CN1CC(O)CC1=O` (stereo not given), the Potency entry is “inactive”.

For `Clc1cnc(Oc2ccc(Oc3ncc(Cl)cc3Cl)cc2)c(Cl)c1`, the Potency result was “inactive”.

Regarding `O=C1CCCN1CC#CCN1CCCC1`, the Potency entry is “inactive”.

Consider `CCCCc1ccc(C(=O)O)nc1`, for which the Potency result was “inactive”.

Turning to `COC(=O)[C@@H](N)CCCN=C(N)N[N+](=O)[O-]`, the Potency entry is “inactive”.

In the case of `C[C@@H]1O[C@H](C[N+](C)(C)C)C[C@H]1O`, the Potency entry is “inactive”.

`COc1cc(C(O)CN)ccc1O` (stereo not given): the Potency result was “inactive”.

As to `C[N+]1(C)C2CCC1CC(OC(=O)C(CO)c1ccccc1)C2` (stereo not given), the Potency entry was “inactive”.

`NC(N)=NOCCC(N)C(=O)O` (stereo not given): the Potency entry was “inactive”.

As for `O=C(O)Cc1cnc[nH]1`, the Potency result is “inactive”.

For `NC1CCc2cc(O)c(O)cc2C1` (stereo not given), the Potency entry was “inactive”.

Regarding `NC(CP(=O)(O)O)C(=O)O` (stereo not given), the Potency result was “inactive”.

Take `CC(C)NC(C)Cc1ccc(I)cc1` (stereo not given): the Potency entry was “inactive”.

As for `NCCc1c[nH]c2ccccc12`, the Potency result is “inactive”.

In the case of `C=CCN1CC[C@]23CCCCC2[C@H]1Cc1ccc(O)cc13` (stereo not given in full), the Potency result was “inactive”.

With `CC1=NN=C(c2ccc(N)cc2)c2cc3c(cc2C1)OCO3`, the Potency entry is “inactive”.

With `CCCN1CCO[C@@H]2c3cc(O)ccc3OC[C@H]21`, the Potency entry is “inactive”.

Regarding `S=C(NC1CCCCC1)N1CCC(c2cnc[nH]2)CC1`, the Potency entry is “inactive”.

With `O=C(O)CC[N+](=O)[O-]`, the Potency entry is “inactive”.

As to `CC(C)Oc1cccnc1N(C)C1CCN(Cc2ccccc2)CC1`, the Potency entry was “inactive”.

`C/C=C(/C)C(=O)O[C@H]1C(C)=C2[C@H]([C@@H]1OC(=O)CCCCCCC)[C@@](C)(OC(C)=O)C[C@H](OC(=O)CCC)[C@@]1(O)[C@H]2OC(=O)[C@@]1(C)O`: the Potency was 8.3 nM (active).

Consider `NC(CCP(=O)(O)O)C(=O)O` (stereo not given), for which the Potency result was “inactive”.

Consider `CCCN(CCC)C1CCc2ccc(O)cc2C1` (stereo not given), for which the Potency result was “inactive”.

For `NCc1cc(=O)[nH]o1`, the Potency entry is “inactive”.

Take `Cc1nccc2c1[nH]c1ccccc12`: the Potency result was “inactive”.

With `C[C@]12CCC3C(CC[C@H]4C[C@H](O)CC[C@]34C)C1CC[C@@H]2C(=O)CO` (stereo not given in full), the Potency entry was “inactive”.

With `CNCCc1c[nH]c2ccc(O)cc12`, the Potency result was “inactive”.

In the case of `CNCCc1ccc(O)c(O)c1`, the Potency entry is “inactive”.
